From the supplement of paper PMC10338343
± gives the standard deviation.

Test system: MILI (PIWIL2) piRISC loaded with L1MC piRNA (26 nt)
Assay: pre-steady-state target cleavage rate (min^-1); guide: L1MC piRNA 5'p-UAACUAAAUACUAUGCAAGCUGUAGG; MIWI and MILI are mouse PIWI proteins and EfPiwi is from a freshwater sponge; tags in brackets are library labels; higher = faster piRNA-guided slicing of the target
Details: auxiliary factor: 500 nM mouse GTSF1
How it was run: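 Active affinity-purified piRISC carrying one synthetic guide (1 nM) was mixed with a transcribed, DNA-blocked target RNA library […] in HEPES–potassium acetate buffer at 33 °C for 0–8 or 0–960 min, with or without 500 nM GTSF1 partner protein. Uncleaved targets were then sequenced and normalised to depth and to weakly complementary targets. Three trials were pooled, and k3 was capped at 0.0001 min^-1. A burst-and-steady-state fit was applied to obtain the pre-steady-state cleavage rate.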
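Further: 1 nM active piRISC with 0.1 nM target library at 33 °C single turnover.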

Sequence | pre-steady-state target cleavage rate
UCCUGGAUGUCGUUGCAUAGUAUUUAAUUA | 0.0359 ± 0.013
UCCUGGAACAGCUUGCAUAGAAUUUAGAAA | 0.0206 ± 0.0083
UCCUGGAUGAGCUUGCAUAGUAUUUUCUUA | 0.0122 ± 0.0069
UCCUGCAACAGCUUGCAUAGUAUUUACUUA | 0.122 ± 0.012
UCCUCCUACAGCUUGCAAUCUAUUUAGUAA | 0.0401 ± 0.0094
UCCUCCUACAGCUUGGUAAGUAUUUAGUAA | 0.155 ± 0.025
UCCUGGAACACCUUGCAUAGAAUUUAGUUA | 0.0907 ± 0.036
UCCUGGAACAGCUUGCAUAGUUUUAGUUA | 0.0123 ± 0.0053
UCCUCCUACAGCUUGCUAUGUAUUUUCAAA | 0.006 ± 0.0037
UCCUCCUACAGCUUGCAUAGAAUUUACUUA | 0.0813 ± 0.022
UCCUGGAUGUCGAUGCAUAGUAUUCUAGUUA | 0.115 ± 0.023
UCCUGGAUGUGCUUGCAUUGUAUUUAGAAA | 0.0114 ± 0.0047
UCCUGGAUGUCCUUGCAUUCAAUUUAGUUA | 0.00852 ± 0.0047
UCCUGGAUGUCGAACGAUGGUAUUUAGUUA | < 0.0001
UCCUGGAACAGCUUGCAAAGUAUUUUCAAA | 0.0111 ± 0.0049
UCCUGGAACAGCUUGCUAAGUAUUUACAAA | 0.0164 ± 0.0066
UCCUGGUACACCUUGCAUAGUAUUUUGUUA | 0.201 ± 0.054

Sequence | pre-steady-state target cleavage rate
UCCUGGAUGUGCUUGCAUACUAUUUAGUAA | 0.00943 ± 0.0038
UCCUGGAUGUCGAACCUAUAGUAUUUAGUUA | 0.00362 ± 0.0029
UCCUGGAUGUCCUUGCAUAGUAUAUUGUUA | 0.0329 ± 0.0079
UCCUGGAUCAGCUUGGAUAGAAUUUAGUUA | 0.0242 ± 0.0065
UCCUCCUACAGGUUGCAUAGUAUUUACUUA | 0.0691 ± 0.015
UCCUGGAUGUCGAUGCAUAGUAUUUACAAA | 0.0066 ± 0.0042
UCCUGGAUCAGGAUGCAUAGUAUUUAGAAA | 0.0525 ± 0.011
UCCUCCUACAGCUUGCAUAGUUAAUACAAA | 0.014 ± 0.0056
UCCUGGAUCAGCUUGCAAUCUAUUUAGUUA | 0.0116 ± 0.0035
UCCUGGAACAGCUUGCAUAGUAAAAAGAAA | 0.0185 ± 0.0077
UCCUGGAUGUCCUUGCAUAGUAUUUUCUUA | 0.0376 ± 0.011
UCCUGGAACAGCUACCAUAGUAUUUAGAAA | 0.0138 ± 0.0052
UCCUGGAUGUCGAUGCAUAGUAUAAAGUUA | 0.0643 ± 0.016
UCCUGGAUGUGCUUCGAUAGUAUUUAGUAA | 0.0404 ± 0.011
UCCUGGUACAGCUUGCAUAGAUUUUACAAA | 0.00751 ± 0.0049
UCCUGGAUGAGCUUCCAUAGUAUUUAGUAA | 0.0143 ± 0.0073
UCCUGGUACUGCUUGCAUAGAAUUUAGUUA | 0.0381 ± 0.017
